Screens deposited in PubChem by National Center for Advancing Translational Sciences (NCATS).
USP1 inh: inhibitors of human USP1/UAF1 deubiquitinase; recombinant USP1/UAF1, Ub-Rhodamine cleavage fluorescence; AID 743255; Potency, µM (highest dose often 57.1 µM), without a hit: at the highest dose activity change, negative = inhibition, actives largely listed as inhibitors; 390,000 tested, 0.23% active; O94782; further: potency means the concentration at half of the fitted maximal effect; on the % scale 0 is the no-effect control and ±100 the full control effect; nearly all actives have a fitted effect of over 60% in size
Target sequence (O94782 whole entry, looked up): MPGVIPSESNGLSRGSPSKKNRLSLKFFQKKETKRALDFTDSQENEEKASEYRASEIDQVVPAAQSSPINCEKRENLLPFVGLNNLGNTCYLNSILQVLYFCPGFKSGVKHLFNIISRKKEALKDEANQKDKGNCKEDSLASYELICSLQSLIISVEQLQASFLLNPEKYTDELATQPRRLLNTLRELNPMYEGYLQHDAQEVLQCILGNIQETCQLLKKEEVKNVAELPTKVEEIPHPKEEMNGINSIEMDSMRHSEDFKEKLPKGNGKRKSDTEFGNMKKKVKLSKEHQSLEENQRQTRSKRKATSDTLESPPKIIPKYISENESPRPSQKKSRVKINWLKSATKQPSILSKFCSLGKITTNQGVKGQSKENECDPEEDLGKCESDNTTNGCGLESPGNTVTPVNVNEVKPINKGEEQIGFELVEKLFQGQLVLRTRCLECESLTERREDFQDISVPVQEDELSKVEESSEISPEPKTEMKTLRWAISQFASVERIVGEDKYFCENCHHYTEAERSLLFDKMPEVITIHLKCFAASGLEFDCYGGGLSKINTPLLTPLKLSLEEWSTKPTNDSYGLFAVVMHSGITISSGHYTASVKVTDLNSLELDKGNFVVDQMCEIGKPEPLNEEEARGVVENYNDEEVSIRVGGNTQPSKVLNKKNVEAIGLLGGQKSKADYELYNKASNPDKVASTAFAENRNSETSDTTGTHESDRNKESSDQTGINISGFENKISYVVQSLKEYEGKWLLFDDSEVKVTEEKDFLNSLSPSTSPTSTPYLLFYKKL
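1 nM enzyme complex + cpd, 15 min RT; start with Ub-Rho 150nM final; kinetic fluorescence ex 480/em 540, 6 reads q60 s. Buffer 50mM HEPES pH 7.8, 0.5mM EDTA, 0.1 mg/ml BSA, 1mM TCEP, 0.01% Tween-20.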
ATXN viability: cell viability loss in ATXN counter-screen; 400,000 tested, 0.49% active; S2 cells (HEK-293 line with an ATXN2-luciferase reporter) viability, CellTiter-Fluor protease fluorescence, 24 h; Potency, µM (titrated, usually from 56.7 µM), actives largely listed as cytotoxic; further: potency means the concentration at half of the fitted maximal effect; nearly all actives have a fitted effect of over 40% in size
IL-1B inflam inh: inflammasome signaling inhibition, IL-1 beta readout. 360,000 tested, 4.7% active. activity change, % at 57.5 µM. THP-1 LPS/ATP IL-1B secretion, AlphaLISA, 16 h; stronger effect = lower value; in the data active means activity change below about -50%; inconclusive means mostly about -30% to -49%; further: on the % scale 0 is the no-effect control and ±100 the full control effect
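Secreted IL-1B measured by AlphaLISA bead assay after 16 h compound exposure of THP-1 cells; compounds (final up to 57.5 uM) added 1 h before LPS (250 ng/mL) and ATP (1.25 mM) stimulation; lower signal means less secretion.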
ATXN2 expr inh: reduces ATXN2 reporter expression in HEK-293 cells; AID 1745845; 360,000 tested, 0.72% active; Potency, µM (highest dose often 57 µM), inactives show at the top dose activity change, negative = inhibition, hits mostly inhibitors; HEK-293 ATXN2-luciferase reporter, luminescence, 24 h; further: potency means the concentration at half of the fitted maximal effect; on the % scale 0 is the no-effect control and ±100 the full control effect; nearly all actives have a fitted effect of over 55% in size
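qHTS (up to 57 uM final) was run with 24 h compound exposure of reporter cells at 37 °C. Each well was multiplexed: SteadyGlo luminescence measured ATXN2-luciferase expression after a fluorogenic Gly-Phe-AFC viability readout (25 uM final).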
USP2a block: USP2a (human) protease inhibition; USP2 core, Ub-CHOP2 coupled fluorogenic reporter, 485/531; O75604; AID 463254; Potency, µM (series often up to 38.3 µM), inactives show at the highest dose activity change, negative = inhibition, usual class: inhibitors; 330,000 tested, 0.01% active;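 further: potency means the concentration at half of the fitted maximal effect; plate controls were DMSO wells for no effect and full inhibition by NEM control for full effect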
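USP2 core (10nM final) preincubated 30min RT with compound in 20mM Tris-HCl pH 8.0, 2mM CaCl2, 2mM beta-mercaptoethanol, 0.05% CHAPS; 25nM Ub-CHOP2 plus 25nM reporter substrate added, fluorescence (Ex485/Em531) read after 60min.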
* hit, by the source's call; i = inactive; ? = inconclusive; . = no result shown; ! = a repeat was not active; [ ] = another dose, or the depositor's remark. Most compounds without a hit are left out; they make up all but 4.8% or so of the library. Unless noted, the call rests on the fitted dose curve; in most records, active means well fitted curve in the direction sought with a large enough effect; inconclusive means small, poorly fitted or top-dose-only effect, or another doubt; inactive means no such curve, though single readings can be large; an effect the other way counts as inactive or inconclusive.

SMILES	USP1 inh	ATXN viability	IL-1B inflam inh	ATXN2 expr inh	USP2a block
COC(=O)c1cc(S(=O)(=O)C(C)C)c(S(C)=O)s1 (stereo not given)	-7%	i	-100*	83%	10%
Cc1cc(Nc2ccc([N+](=O)[O-])cc2)c2ccccc2n1	-18%	?	-80*	-36%	2%
COc1ccc(CCNCC(O)COc2cccc(Br)c2)cc1OC (stereo not given)	-13%	i	-61*	-18%	-13%
C[C@@H]1CN(Cc2ccc3c(c2)CN(Cc2cccn2-c2ccc(Cl)cn2)CCO3)C[C@H](C)O1	.	i	.	.	.
CON=C1C[C@]2(C[C@@H]3C[C@@H](C/C=C(\C)C[C@@H](C)/C=C/C=C4\CO[C@@H]5[C@H](O)C(C)=C[C@@H](C(=O)O3)[C@]45O)O2)O[C@H](/C(C)=C/C(C)C)[C@H]1C	.	16µM*	.	.	.
C[C@@H]1CN([C@@H](C)CO)C(=O)c2cc(Br)cnc2O[C@H]1CN(C)C(=O)NC1CCCC1	-23%	i	22	-3%	.
O=C(NC[C@@H]1CCCO1)c1cccc2c1C(=O)c1ccc(Cl)cc1S2(=O)=O	-19%	?	-54*	-16%	1%
C(=N\Nc1ccccn1)/c1c[nH]c2ccccc12	-23%	?	-95*	36%	8%
COc1cccc(CNc2nc(NC(C)C)nc3ccsc23)c1OC	.	?	-81*	-32%	.
COc1cc2nc(N3CCCC(O)C3)c(CNCc3ccccc3C(F)(F)F)cc2c(OC)c1OC (stereo not given)	.	i	.	.	.
Cc1csc(NC(=O)c2cn3ccccc3n2)n1	-10%	i	2	4µM*	8%
O=C1/C(=C\c2ccccc2)CCc2c1[nH]c1ccccc21	-17%	i	?	27%	-4%
O=C(Nc1cccc(Cl)c1)Nc1ccccc1C(=O)NCc1ccco1	-19%	i	-53*	40%	0%
CC(O)CN=c1cc(-c2ccccc2)oc2ccc(Cl)cc12 (stereo not given)	-2%	?	-72*	-24%	2%
O=C1c2cccc3c(O)ccc(c23)C(=O)N1Cc1ccco1	28µM*	.	53	-15%	?
CCc1ccc(-c2nc(CN3CCCC(C(=O)N4CCN(c5cc(Cl)ccc5C)CC4)C3)c(C)o2)cc1 (stereo not given)	-19%	16µM*	.	20µM*	.
Cc1ccccc1CN1CCN(C(C)C(=O)NNC(=O)c2ccc(F)cc2)CC1 (stereo not given)	-18%	i	0	4%	2%
O=c1[nH]c(SCc2nc3c(cnn3-c3ccccc3)c(=O)[nH]2)nc2ccccc12	?	i	5	67%	4%
O=C(c1cc(-c2ccncc2)nc2ccc(Cl)cc12)N1CCN(Cc2ccc3c(c2)OCO3)CC1	-8%	i	-83*	-21%	0%
CCCCCN=C(N)NN=Cc1c[nH]c2ccc(OC)cc12	.	.	.	-18%	.
COCc1c(C(=O)N2CCCCCC2)cnn1-c1nccc(-c2cccs2)n1	.	i	.	.	.
CN(C)CCCNc1cc(C(C)(C)C)nc2c(-c3ccc(Cl)cc3)cnn12	-19%	.	-105*	?	0%
O=C(CNS(=O)(=O)c1ccc([N+](=O)[O-])cc1)N/N=C/c1ccc(O)cc1O	-2%	i	87	24µM*	1%
O=C(Nc1cccc(C(=O)N2CCCC2)c1)C1CCCCC1	-19%	i	19	2%	.
Cc1cc(N)ncc1[N+](=O)[O-]	?	i	-5	4%	.
SMILES	USP1 inh	ATXN viability	IL-1B inflam inh	ATXN2 expr inh	USP2a block
CC[C@]12c3[nH]c4ccc(OC)cc4c3CCN1C(=O)C(CC(=O)NC/C=C(\C)CCC=C(C)C)C[C@@H]2C(=O)N1CCN(C(=O)c2ccco2)CC1 (stereo not given in full)	-12%	?	-53*	?	-17%
Cc1cccc(C(=O)N2CCC(c3nc(-c4ccc(S(=O)(=O)N5CCOCC5)cc4)no3)CC2)c1	?	?	-53*	-9%	-1%
c1cc2c(cc1C1CCCCC1)c1c3n2CCCNC3CCC1 (stereo not given)	-12%	.	-83*	28µM*	-6%
Cc1cn(-c2cc(NC(=O)c3ccc(C)c(NC(=O)c4cccc(-c5cn[nH]c(=O)c5)c4)c3)cc(C(F)(F)F)c2)cn1	-8%	i	-94*	-7%	4%
O=C1CSC(=S)N1N=Cc1ccc(Cl)s1	-5%	i	-2	5%	.
CC(=O)Nc1ccc(OC(=O)c2ccc(Br)c([N+](=O)[O-])c2)cc1	0%	i	-147*	-18%	0%
c1ccc(OCCNc2nc(NCC3CC3)nc3cc(-c4ccccc4)sc23)cc1	.	16µM*	-106*	?	.
C/C(=N\NC(=O)c1ccc([N+](=O)[O-])c(C)c1)c1ccccc1Cl	-3%	i	-70*	12%	-1%
CCN(C[C@H]1N[C@@](CC)(C(=O)OC)[C@H]2C(=O)N(Cc3ccccc3)C(=O)[C@@H]12)C(=O)COc1ccccc1	-28%	i	-12	0%	6%
CCc1ccc(S(=O)(=O)NCCc2csc3nc(-c4ccccc4)nn23)s1	-25%	.	.	.	.
CCCSc1cc(NCCOC(=O)CCC)c([N+](=O)[O-])c2nonc12	-19%	?	-19	-19%	3%
COc1ccc(Cl)cc1NC(=O)C(C)n1nnc2sc3c(c2c1=O)CCCC3 (stereo not given)	-9%	i	.	-5%	.
CCC1C(=O)NCCN1Cc1ccc2c(c1)CN(Cc1cccc(OC)c1OC)CCO2 (stereo not given)	.	i	.	.	.
Cc1cc2oc(=O)cc(Cn3ncc(Cl)c(Cl)c3=O)c2cc1Cl	?	.	-101*	25µM*	-1%
NC1=NC[C@H](Cc2ccc(O)cc2)N1CCCCC1CCCCC1	-24%	?	-58*	?	-11%
COc1cccc(NC(=S)N(CCCN2CCCC2)Cc2cccn2Cc2ccc(Cl)cc2)c1	-10%	?	?	?	4%
Cc1ccc(NC(=O)Cn2c(=O)n(CCCCC(=O)NCCc3ccccc3)c(=O)c3ccccc32)c(C)c1	-9%	i	.	-13%	.
CCC(C)c1ccccc1N1CC(C(=O)N(C)CC(=O)Nc2cccc(F)c2)CC1=O (stereo not given)	-9%	i	-61*	1%	0%
Cc1cc(C)c(OCCCn2ccnc2)c(C)c1	-18%	?	0	-18%	1%
COc1ccc(NCc2nnc(SCC(=O)c3ccc(OC)cc3)o2)cc1	-12%	i	-5	3%	-2%
CCN(CC)C(=O)C1CN2CCc3cc(OC)c(OC)cc3C2CC1OC(C)=O (stereo not given)	.	i	.	4%	.
COC(=O)c1c(NC(=O)CSc2ccccc2N)sc(C)c1C	-24%	i	-62*	-11%[11.3 µM]	3%
COc1cc(-c2nc3cccc(C)n3c2Nc2ccc3c(c2)OCCO3)ccc1O	-16%	i	.	?	.
O=C1C(=Cc2ccco2)CCC1=Cc1ccco1	?	i	-51*	2%	.
